Key:
[1] = tested on: Vero E6 infected with SARS-CoV-2; experiment: morphology score (similarity to uninfected cells); higher = more like uninfected cells; details: 24 h
[2] = tested on: Vero E6 infected with SARS-CoV-2; experiment: SARS-CoV-2 infection rate relative to infected DMSO; higher = more infection, active = 60 or less; details: 24 h

O=C1NC(=O)c2c1c1c3ccccc3[nH]c1c1[nH]c3ccccc3c21 [arcyriaflavin-a] (10 µM)
morphology score [1]: 0.363 | SARS-CoV-2 infection rate [2]: 106% (inactive)

COc1ccc(CN(C(=O)[C@@H](N)Cc2c(C)cc(C(N)=O)cc2C)[C@@H](C)c2ncc(-c3ccccc3)[nH]2)cc1C(=O)O [eluxadoline] (10 µM)
morphology score [1]: 0.15 | SARS-CoV-2 infection rate [2]: 117% (inactive)

CN[C@@H](C)[C@H](O)c1ccccc1 [ephedrine] (10 µM)
morphology score [1]: -0.038 | SARS-CoV-2 infection rate [2]: 106% (inactive)

CC[C@@](C)(Nc1ccnc(-c2c[nH]c3ncccc23)n1)C(=O)NCC(F)(F)F [decernotinib] (10 µM)
morphology score [1]: 0.178 | SARS-CoV-2 infection rate [2]: 108% (inactive)

COc1ccc(N(C(=O)Oc2c(C)cccc2C)c2ccnc(Nc3ccc(N4CCN(C)CC4)cc3)n2)c(OC)c1 (10 µM)
morphology score [1]: 0.0671 | SARS-CoV-2 infection rate [2]: 111% (inactive)

O=C1c2cc(Cl)ccc2OC2CCON12 (centres undefined) [seclazone] (10 µM)
morphology score [1]: 0.0763 | SARS-CoV-2 infection rate [2]: 102% (inactive)

O=C1S/C(=C\c2ccc(OCc3cccc(B(O)O)c3)cc2)C(=O)N1Cc1ccc(F)cc1 (10 µM)
morphology score [1]: 0.0573 | SARS-CoV-2 infection rate [2]: 104% (inactive)

C/C(=N\NC(=O)[C@@H]1C(=O)NC[C@H]1c1ccccc1)c1cccc(Br)c1 (10 µM)
morphology score [1]: -0.162 | SARS-CoV-2 infection rate [2]: 112% (inactive)

Cc1nc(Nc2ncc(C(=O)Nc3c(C)cccc3Cl)s2)cc(N2CCN(CCO)CC2)n1 [dasatinib] (0.833333 µM)
morphology score [1]: -0.0371 | SARS-CoV-2 infection rate [2]: 95.5% (inactive)

CC[C@H]1OC(=O)[C@@](C)(F)C(=O)[C@H](C)[C@@H](O[C@@H]2O[C@H](C)C[C@H](N(C)C)[C@H]2O)[C@](C)(OC)C[C@@H](C)C(=O)[C@H](C)[C@H]2N(CCCCn3cc(-c4cccc(N)c4)nn3)C(=O)O[C@]12C [solithromycin] (10 µM)
morphology score [1]: 0.351 | SARS-CoV-2 infection rate [2]: 104% (inactive)

CC(C)(S)C(N)C(=O)O (stereo in doubt) [penicillamine-(racemic)] (10 µM)
morphology score [1]: 0.0971 | SARS-CoV-2 infection rate [2]: 100% (inactive)

C=CCc1cc(OC)c(O)c(C(=O)NCCO)c1 [alibendol] (10 µM)
morphology score [1]: 0.101 | SARS-CoV-2 infection rate [2]: 118% (inactive)

c1ccc(-c2n[nH]cc2-c2ccnc3ccccc23)nc1 (10 µM)
morphology score [1]: -0.0555 | SARS-CoV-2 infection rate [2]: 114% (inactive)

CCOc1ccc(Cc2cc([C@@H]3O[C@H](SC)[C@@H](O)[C@H](O)[C@H]3O)ccc2Cl)cc1 [sotagliflozin] (10 µM)
morphology score [1]: -0.0387 | SARS-CoV-2 infection rate [2]: 114% (inactive)

Nc1cccc(CNC(=O)c2ccc(Oc3ccc(OCc4cccc(F)c4)cc3)nc2)c1 (10 µM)
morphology score [1]: -0.419 | SARS-CoV-2 infection rate [2]: 119% (inactive)

COc1cc(C(=O)OCCCN2CCCN(CCCOC(=O)c3cc(OC)c(OC)c(OC)c3)CC2)cc(OC)c1OC [dilazep] (0.833333 µM)
morphology score [1]: -0.00497 | SARS-CoV-2 infection rate [2]: 106% (inactive)

O=C(Cn1c(=O)sc2ccc(Cl)cc21)N1CCN(CCO)CC1 [tiaramide] (10 µM)
morphology score [1]: 0.00737 | SARS-CoV-2 infection rate [2]: 104% (inactive)

CC(C)C[C@H](NC(=O)CNC(=O)c1cc(Cl)ccc1Cl)B1OC(=O)C(CC(=O)O)(CC(=O)O)O1 (0.833333 µM)
morphology score [1]: -0.0464 | SARS-CoV-2 infection rate [2]: 108% (inactive)

COc1cc2c(Oc3ccc4[nH]c(C)cc4c3F)ccnc2cc1OCC1(N)CC1 [anlotinib] (10 µM)
morphology score [1]: -0.207 | SARS-CoV-2 infection rate [2]: 100% (inactive)

CN(C)c1cccc(Oc2cnc(Nc3cccc(O)c3)nc2)c1 (10 µM)
morphology score [1]: 0.0803 | SARS-CoV-2 infection rate [2]: 109% (inactive)

CN1CC(=O)N=C1NC(=O)Nc1cccc(Cl)c1 [fenobam] (10 µM)
morphology score [1]: -0.115 | SARS-CoV-2 infection rate [2]: 107% (inactive)

O=C(O)CCNC(=O)c1ccccc1 [betamipron] (10 µM)
morphology score [1]: 0.00831 | SARS-CoV-2 infection rate [2]: 118% (inactive)

CC(C)CC(N)=O [isovaleramide] (10 µM)
morphology score [1]: 0.0817 | SARS-CoV-2 infection rate [2]: 104% (inactive)

COc1cc2c(NC3CCN(CC4CCCCC4)CC3)nc(N3CCCN(C(C)C)CC3)nc2cc1OCCCN1CCCCC1 (0.833333 µM)
morphology score [1]: 0.165 | SARS-CoV-2 infection rate [2]: 92% (inactive)

Oc1c(Cl)cc(Cl)cc1Sc1cc(Cl)cc(Cl)c1O [bithionol] (10 µM)
morphology score [1]: -0.096 | SARS-CoV-2 infection rate [2]: 106% (inactive)

N[C@@H](CCC(=O)N[C@@H](CSN=O)C(=O)NCC(=O)O)C(=O)O [S-nitrosoglutathione] (10 µM)
morphology score [1]: 0.164 | SARS-CoV-2 infection rate [2]: 104% (inactive)

O=C(O)CNC(=O)c1ccccc1I [2-iodohippuric-acid] (10 µM)
morphology score [1]: -0.111 | SARS-CoV-2 infection rate [2]: 110% (inactive)

Reference: the supplement of paper PMC13380429
